Assay results taken from PubChem BioAssay (NCI).
The panel holds about 83,000 compounds, 20% with a hit somewhere; the sample as a whole holds those more often.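 Interpretation: 100, growth as untreated; towards 0, rising growth inhibition; 0, no net growth; 0 to -100, cell death. Compounds scoring below 10 were considered active.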 Values without a mark were called inactive. Active and inactive are the calls of the source.

tested on: U251 CNS; test: NCI-60 one-dose screen, 48 h (100 = growth as untreated, 0 = no growth, -100 = all killed); settings: 10 µM unless noted
Experimental: Growth inhibition of the U251 human tumor cell line is measured as a screen for anti-cancer activity. Cells are grown in 96 well plates and exposed to the test compound for 48 hours. Compounds are tested at a single concentration, which is 10^-5 M for most compounds. The reported endpoint is percent growth (GI% or GIPRCNT), where numbers from 0 - 100% represent growth inhibition, and numbers from -100% - 0 represent cell death. For example, a value of 40 represents 60% growth inhibition. A value of 0 means no net growth occurred over the course of the experiment. A value of -40 indicates 40% of cells at the beginning of the experiment died by the end of the experiment. A value of -100 means all cells are dead at the end of the experiment.
NCI-60 Human Tumor Cell Lines Screen was performed using the standard one-dose NCI protocol, which is described in more detail at https://dtp.cancer.gov/discovery_development/nci-60/default.htm.
Compounds with GIPRCNT values below 10 were considered active. Activity score was based on GIPRCNT using the following formula: […]
Score is 0 for GIPRCNT values of 100 or above, 50 for GIPRCNT values of 0, and 100 for GIPRCNT values of -100.

SMILES | growth
Cc1nc2ccccc2c(/C=C/c2ccc(Br)cc2)c1C(=O)/C=C/c1ccccc1 | -81.9% (active)
NCCNc1ccc([N+](=O)[O-])cc1 | 102%
O=C(Cn1cc(CSc2nc3ccccc3o2)nn1)Nc1ccc([N+](=O)[O-])cc1 | 97.9%
O=C(Nc1cccc(Cn2c(=O)[nH]c3ccc(Oc4ncccn4)cc3c2=O)c1)c1cccc(Cl)c1 | 61.9%
O=C(Nc1ncc(Cc2ccc(Cl)cc2)s1)c1ccc2c(c1)OCCO2 | 17.6%
COc1cc2cc(Oc3ccc(NC(=O)Nc4ccc(F)c(C(F)(F)F)c4)cc3)c(C)nc2cc1OCCN1CCCCC1 | -85.3% (active)
O=C(Nc1ccc2[nH]ncc2c1)c1csc(Nc2ccccc2)n1 | 28.7%
C=C(CNCCO)[C@@H]1CC[C@]2(CO)CC[C@]3(C)[C@H](CC[C@@H]4[C@@]5(C)CCC(NCCO)C(C)(C)[C@@H]5CC[C@]43C)[C@@H]12 (stereo not given in full) | 31.4%
O=C(c1ccccc1)[C@@H](c1ccccc1)[C@]1(O)C(=O)Nc2ccccc21 | 101%
CCCCCC(C)(O)C(C(=O)O)c1ccccc1 (stereo not given) | 99.2%
CC(=O)O[C@H]1CC[C@@]2(C)C(=CC[C@@H]3[C@@H]2CC[C@]2(C)C(Cl)=C(c4nc5ccc(Cl)cn5c4NC(C)(C)C)C[C@@H]32)C1 | 88.5%
COc1ccc(C2=NN(C=O)C(c3ccc(Oc4nc5c(c(=O)n(C)c(=O)n5C)n4C)c(OC)c3)C2)cc1 (stereo not given) | 90.1%
CCCc1cc(CCC)n2nc(N)nc2n1 | 110%
COc1cc(CNC(=O)CCCC/C=C/C(C)C)ccc1OCc1cn(-c2ccc(C(F)(F)F)cc2)nn1 | 46.7%
O=C(OCC(O)(CO)C(=O)NC12CC3CC(CC(C3)C1)C2)c1ccc(Cl)cc1 (stereo not given) | 93.5%
CCN1C(=O)N(CC)C2C1NN=c1s/c(=C\c3ccccc3)c(=O)n12 (stereo not given) | 8.08% (active)
COc1cc(C(=O)c2c(-c3ccccc3)oc3ccccc23)cc(OC)c1O | 25.6%
COc1ccc(-c2cc(-c3ccc(Cl)cc3)c(C#N)c(=O)n2CCCCC(=O)NO)cc1 | 69.7%
C#CCOc1cccc(-c2ncnc3cc(NC(=O)CCl)ccc23)c1 | -93.7% (active)
COc1ccc(-c2ccc(-c3ccc(C(=N)N)o3)o2)cc1 | -29.3% (active)

SMILES | growth
CCCCCCCC/C=C\CCCCCCCCOc1ccc(CC(=O)NCC[N+]2(C)CCCC2)cc1 | 15.1%
COc1ccc(NC(=O)CSc2oc(-c3ccccc3)nc2S(=O)(=O)c2ccc(Cl)cc2)c(OC)c1 | 50.6%
Cc1ccc(Nc2cc(N)nc(N)n2)cc1 | 109%
O=C(Nc1ccc(Oc2cccc(F)c2)c(Cl)c1)c1cnccn1 | 25.7%
Nc1ncc(-c2ccc3ncnc(N4CCc5cc(F)c(Cl)cc54)c3c2)cc1C=O | 48.5%
COc1cc(/C=N/NC(=O)c2ccc3nc(-c4ccc(Cl)cc4)[nH]c3c2)cc(OC)c1OC | 53.2%
CC(C)(C)n1cc(-c2ccnc(NCCNS(=O)(=O)c3cccc4ccccc34)c2)c(-c2cccc(O)c2)n1 | 57.5%
O=C(/C=C/c1cccc([N+](=O)[O-])c1)c1ccc(Nc2nc(Nc3ccc(F)cc3)nc(Nc3ccc(Cl)cc3)n2)cc1 | 81.1%
O=C(NC1CCCCCC1)c1ccc2c(=O)n3c(nc2c1)CCCCC3 | 99.7%
C/C(=C(\c1ccc(OCCCN(C)C)cc1)c1ccc(OC(=O)Cc2ccccc2)cc1)c1ccc(Cl)cc1 | 55%
O=C(Nc1ccc2c(c1)-c1ccccc1C2)C1CC(=O)N(c2ccc3c(c2)OCO3)C1 (stereo not given) | 19% [50 µM]
CN(C)CCCN(CCC1CCCCC1)CCC1CCCCC1 | 12.3%
CC(=O)c1c(/C=C/c2ccc(C)cc2)c2ccccc2[nH]c1=O | 86%
C=C(C)[C@@H]1CC[C@]2(COCCCNCCCN)CC[C@]3(C)[C@H](CC[C@@H]4[C@@]5(C)CC[C@H](OCCCN)C(C)(C)[C@@H]5CC[C@]43C)[C@@H]12 | -94.3% (active)
CC(C)=CCC[C@](C)(O)C1CC[C@]2(C)[C@@H]1CC[C@@H]1[C@@]3(C)CC/C(=N\OCCC#N)C(C)(C)[C@@H]3CC[C@]12C (stereo not given in full) | 90.3%
Cn1cc(-c2nc(-c3c[nH]c4c(Cl)nccc34)cs2)c2ccccc21 | 86.3%
NS(=O)(=O)Oc1cccc(-c2nc3sccn3c2-c2ccccc2)c1 | 36.3%
O=c1c(/C=C/c2c(O)ccc3ccccc23)nnc2sc(-c3cccc([N+](=O)[O-])c3)nn12 | 0.449% (active)
CC1(C)CC[C@]2(CO)CC[C@]3(C)[C@H](CC[C@@H]4[C@@]5(C)CC[C@H](O)C(C)(C)[C@@H]5CC[C@]43C)[C@H]2[C@H]1O | 62.3%
CCCN1C(=O)N(CCC)C2C1NC(=S)N2/N=C/C=C/c1ccccc1OC (stereo not given) | 11.9%
